Experiment [1] concerns the target Cellular tumor antigen p53 (Homo sapiens) (UniProt P04637). The experiment can be described thus: TOX21_p53_BLA_p4_ratio: Tox21 HCT-116 p53 Agonism Beta-lactamase Assay, Ratio, Phase 4 (AID 2283601). The essentials:
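HCT-116 p53 beta-lactamase reporter cells (4000/well) preincubated 5 h, then compound (217-fold dilution of DMSO stock) for 16 h at 37C. CCF4-AM substrate added 2 h at room temperature; 460/530 nm emission ratio fitted upward versus DMSO.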

Experiment [2] in a line: Tanguay_ZF_120hpf_MORT_legacy: (Legacy) Oregon State University Tanguay Lab 120 Hour Post-fertilization zebrafish Assay for Mortality (AID 2283633). The essentials:
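5D WT zebrafish, chorion removed 4 hpf; 1 embryo/well from 6 hpf; static exposure to 120 hpf, 28C, dark, sealed. Final DMSO 0.64%. Readout: binary mortality, brightfield, 24 + 120 hpf; DMSO as negative control.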

A short description of experiment [3]: Tanguay_ZF_120hpf_AXIS_legacy: (Legacy) Oregon State University Tanguay Lab 120 Hour Post-fertilization zebrafish Assay for Body Axis Malformation (AID 2283635).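 On AC50: potency for an increased fraction of larvae scored with body axis malformation.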 In outline:
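Chorion is removed with pronase at 4 hpf, then single 6 hpf embryos are dosed (final DMSO 0.64%) and held statically at 28C in sealed, foil-covered plates. At 120 hpf body axis malformation is recorded as present or absent.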

Experiment [4] in a line: Tanguay_ZF_120hpf_EYE_legacy: (Legacy) Oregon State University Tanguay Lab 120 Hour Post-fertilization zebrafish Assay for Eye Malformation (AID 2283636).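 Further: binary presence or absence of eye malformation scored by brightfield in 120 hpf larvae.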 The essentials: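 Dechorionated Tropical 5D zebrafish embryos, one per well from 6 hpf, static exposure to 120 hpf at 28C, 0.64% DMSO. Eye malformation scored present/absent by brightfield; dead embryos not scored.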
A short description of experiment [5]: Tanguay_ZF_120hpf_SNOU_legacy: (Legacy) Oregon State University Tanguay Lab 120 Hour Post-fertilization zebrafish Assay for Snout Malformation (AID 2283637). The essentials: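 Dechorionated tropical 5D wild-type zebrafish embryos exposed statically from 6 to 120 hpf at 28C, one per well, in 0.64% DMSO. Snout malformation scored as present/absent by brightfield at 120 hpf; dead embryos not scored.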

The nature of experiment [6]: Tanguay_ZF_120hpf_JAW_legacy: (Legacy) Oregon State University Tanguay Lab 120 Hour Post-fertilization zebrafish Assay for Jaw Malformation (AID 2283638).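 On AC50: active means more embryos with jaw malformation than DMSO controls.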 In outline: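 Steps: dechorionate 4 hpf embryos (pronase); plate 1/well at 6 hpf; add test chemical, 0.64% DMSO final; seal, cover, hold at 28C statically to 120 hpf; score jaw defect presence/absence microscopically. Dead embryos not scored.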

A short description of experiment [7]: Tanguay_ZF_120hpf_OTIC_legacy: (Legacy) Oregon State University Tanguay Lab 120 Hour Post-fertilization zebrafish Assay for Otic Vesicle Malformation (AID 2283639). The essentials: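 Otic vesicle malformation is read as a yes/no morphology call at 120 hpf. Exposure is static at 28C with 0.64% (vol/vol) DMSO; embryos that die are excluded from non-mortality endpoints.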

Experiment [8] in a line: Tanguay_ZF_120hpf_PE_legacy: (Legacy) Oregon State University Tanguay Lab 120 Hour Post-fertilization zebrafish Assay for Pericardial Edema (AID 2283640).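 On AC50: potency for increased incidence of pericardial edema versus DMSO baseline.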 In outline: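 Embryos from wild-type 5D adults were staged, then dosed in 0.64% DMSO. They were kept sealed in the dark at 28C until 120 hpf. Pericardial edema was then recorded as present or absent.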
Experiment [9] can be described thus: Tanguay_ZF_120hpf_YSE_legacy: (Legacy) Oregon State University Tanguay Lab 120 Hour Post-fertilization zebrafish Assay for Yolk Sac Edema (AID 2283634).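 On AC50: actives raise the incidence of yolk sac edema above the DMSO baseline.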 The essentials: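 Dechorionate (pronase, 4 hpf) → place one 6 hpf embryo per well → static compound exposure, sealed and foil-covered, 28C, to 120 hpf → record yolk sac edema as present or absent. Final DMSO 0.64%.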

The nature of experiment [10]: Tanguay_ZF_120hpf_BRAI_legacy: (Legacy) Oregon State University Tanguay Lab 120 Hour Post-fertilization zebrafish Assay for Brain Malformation (AID 2283641). The essentials: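 Wild-type 5D larvae, static waterborne exposure to 120 hpf, 28C, 0.64% v/v DMSO. Brightfield scoring of brain defects, binary; dead embryos excluded. Positive ctrl 5uM trimethyltin chloride.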

Among the data in PubChem BioAssay (EPA / NIEHS) are outcome and AC50 values, retold here.

Results filed as inconclusive are left out. The source made the active and inactive calls. How the source made its calls: active means hit-call score of the fitted dose curve at least 0.9, where 1 is the maximum; inconclusive means response in the unintended direction; inactive means score below 0.9.

Chain of Cellular tumor antigen p53 (Homo sapiens) (P04637 whole entry, looked up): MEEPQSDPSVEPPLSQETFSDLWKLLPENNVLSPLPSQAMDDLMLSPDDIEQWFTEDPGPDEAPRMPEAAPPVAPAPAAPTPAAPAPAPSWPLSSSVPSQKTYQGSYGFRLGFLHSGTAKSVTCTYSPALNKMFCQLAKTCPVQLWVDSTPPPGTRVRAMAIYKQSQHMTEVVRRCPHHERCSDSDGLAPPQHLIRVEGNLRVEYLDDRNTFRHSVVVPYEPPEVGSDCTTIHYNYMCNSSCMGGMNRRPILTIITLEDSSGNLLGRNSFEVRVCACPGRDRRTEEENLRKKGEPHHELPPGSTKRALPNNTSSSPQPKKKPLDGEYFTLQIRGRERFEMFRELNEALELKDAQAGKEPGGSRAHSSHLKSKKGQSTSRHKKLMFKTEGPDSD

For the molecule `CCCCCCCC/C=C\CCCCCCCC(=O)OC[C@@H](O)[C@H]1OC[C@H](O)[C@H]1O`, the result in experiment [1], in [2], in experiment [3], in experiment [4], in [5] and in experiment [6] was inactive. Also, the molecule was called inactive in [7] and in [8].
For `NNC(=O)c1ccncc1`, the result in experiment [1], in experiment [9], in experiment [3], in experiment [4], in [5] and in [6] was inactive. For the same molecule, the call in [7], in experiment [8] and in [10] was inactive.
Broadly, the AC50 is the concentration at which the activity in the assay is half-maximal. Consider `OCc1c[nH]c2ccccc12`, for which the AC50 in experiment [1] was 78.9 µM (active).
As to `S=P(N1CC1)(N1CC1)N1CC1`, the result in experiment [1] was inactive.
As for `CCc1cccc(CC)c1N`, the result in experiment [1], in experiment [2], in experiment [9], in [3], in experiment [6] and in [7] was inactive. In addition, the call in experiment [10] was inactive.
As to `CCCCCCCCCCCCCCCCOS(=O)(=O)O`, the result in experiment [1], in experiment [2], in experiment [9], in experiment [3], in experiment [4] and in [5] was inactive. The result in experiment [6], in experiment [7], in [8] and in experiment [10] was inactive.
As to `OC(Cn1cncn1)(Cn1cncn1)c1ccc(F)cc1F`, the result in experiment [1], in [2], in experiment [9], in experiment [3], in experiment [5] and in experiment [6] was inactive. Also, the call in experiment [7] and in experiment [8] was inactive.
For the molecule `c1ccc(C(O[C@@H]2CCCN(CCc3ccc4c(c3)OCO4)C2)c2ccccc2)cc1`, in experiment [1], the result was inactive. The AC50 in experiment [9] is 24.7 µM (active); in experiment [3] it was 34.7 µM (active); in [4] it was 36.5 µM (active); in experiment [5], 44.2 µM (active); in experiment [6], 44.8 µM (active); in [7], 45.8 µM (active). The concentration at half-maximal activity (AC50) in [8] was 36 µM (active); in experiment [10], 42 µM (active).
`c1ccc2cc3ccccc3cc2c1`: the outcome in experiment [1], in experiment [9], in experiment [3], in experiment [4], in [5] and in [6] was inactive. For the same molecule, the outcome in experiment [7] and in experiment [8] was inactive.
Turning to `CCOC(N)=O`, the outcome in experiment [1], in experiment [2], in experiment [9], in experiment [3], in experiment [4] and in experiment [5] was inactive. Moreover, the molecule was called inactive in [6], in [7] and in experiment [10].
In the case of `Cc1ncc([C@@H](CCCCCCc2ccc3c(n2)NCCC3)CC(=O)O)cn1`, the result in experiment [2], in [9], in experiment [3], in experiment [4], in experiment [5] and in [6] was inactive. Besides, the outcome in experiment [7], in experiment [8] and in experiment [10] was inactive.
Turning to `C[C@]12C=CC(=O)C=C1CC[C@H]1[C@@H]3C[C@@H](O)[C@](O)(C(=O)CO)[C@@]3(C)C[C@H](O)[C@@]12F`, the result in experiment [1], in [9], in [3], in experiment [4], in [5] and in [6] was inactive. For the same molecule, the molecule was called inactive in experiment [7], in [8] and in [10].
In the case of `Cc1cccc(O)c1C`, in experiment [1], the outcome was inactive.
`O=c1[nH]cnc2c1ncn2[C@H]1CC[C@@H](CO)O1`: the outcome in [2], in experiment [9], in experiment [3], in [4], in experiment [5] and in experiment [6] was inactive. The molecule was called inactive in [7] and in experiment [8].
With `O=S1(=O)CCCO1`, the outcome in [1], in experiment [2], in experiment [3], in experiment [4], in [5] and in [6] was inactive. Further, the outcome in [7], in experiment [8] and in experiment [10] was inactive.
Regarding `CC(=O)c1ccccc1`, the outcome in [1], in experiment [2], in experiment [9], in [3], in experiment [4] and in experiment [5] was inactive. For the same molecule, the call in experiment [6], in experiment [7], in [8] and in [10] was inactive.
On to `CCCCCCCCCCCCCCO`, for which the result in experiment [1], in [2], in experiment [9], in experiment [3], in experiment [4] and in experiment [5] was inactive. The call in experiment [6], in experiment [7], in experiment [8] and in experiment [10] was inactive.
Turning to `CCc1ccc(O)c(C(C)(C)C)c1`, the AC50 in [1] is 53.1 µM (active). The molecule was classed as inactive in experiment [9], in [4], in experiment [5], in [6], in experiment [7] and in experiment [8]. Also, in experiment [10], the molecule was called inactive.
